Measurements taken from PubChem BioAssay (NCATS).
Results filed as inconclusive are left out. Where a call stands in place of a potency, no number is given. The source made the active and inactive calls. Calls come from the whole dose curve; as a rule, active = well fitted curve in the direction sought with a large enough effect; inconclusive = small, poorly fitted or top-dose-only effect, or another doubt; inactive = no such curve, though single readings can be large; an effect the other way counts as inactive or inconclusive.

What follows are compounds tested against DNA dC->dU-editing enzyme APOBEC-3G (Homo sapiens) (UniProt Q9HC16) (assay: qHTS for inhibitors of Vif-A3G interactions: Validation (AID 588379)). Details: Vif-A3G protein interaction assay; series mostly up to 46.1 µM.
Sequence of DNA dC->dU-editing enzyme APOBEC-3G (Homo sapiens) (Q9HC16 whole entry, looked up): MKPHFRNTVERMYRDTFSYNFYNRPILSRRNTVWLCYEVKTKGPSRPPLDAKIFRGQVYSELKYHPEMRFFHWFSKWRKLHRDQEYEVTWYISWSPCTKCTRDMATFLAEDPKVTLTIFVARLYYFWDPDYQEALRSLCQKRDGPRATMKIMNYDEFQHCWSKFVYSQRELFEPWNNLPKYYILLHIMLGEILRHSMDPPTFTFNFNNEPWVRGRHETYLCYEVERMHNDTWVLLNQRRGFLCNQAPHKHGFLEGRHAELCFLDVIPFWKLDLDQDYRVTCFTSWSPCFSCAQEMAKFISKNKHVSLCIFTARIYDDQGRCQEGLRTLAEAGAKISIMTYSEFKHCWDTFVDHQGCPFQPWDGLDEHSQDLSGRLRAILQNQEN
Method in brief: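 HeLa cells stably expressing Vif and A3G-eYFP, 700 cells/well, incubated overnight at 37 deg C, then exposed to compound overnight at 37 deg C. Inhibition of Vif-mediated degradation read as increased yellow fluorescence (Ex 488/Em 500-530) by laser-scanning cytometry.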
COc1c(-c2ccc(O)c(O)c2)oc2cc(O)cc(O)c2c1=O was tested, and the outcome was “inactive”. For O=c1cc(-c2ccc(O)c(O)c2)oc2cc(OC3OC(CO)C(O)C(O)C3O)cc(O)c12 (configuration not stated), the outcome was “inactive”. With COc1ccc2c(c1)[C@@]1(C)CCC[C@](C)(CO)C1CC2 (some centres not stated) the outcome was “inactive”. In the case of N#C/C(=C\c1ccc(O)c(O)c1)C(=O)NCCCCc1ccccc1, the outcome is reported as “inactive”.

The compounds below were run against Rap guanine nucleotide exchange factor 3 (Homo sapiens) (UniProt O95398) (assay: Confirmatory qHTS for antagonist of cAMP-regulated guanine nucleotide exchange factor 3 (EPAC1) (AID 1645880; note: nearly all actives have a fitted effect of over 55% in size; note: potency is the fitted concentration of half-maximal effect)). Details: EPAC1 Rap1B-BODIPY-GDP exchange, fluorescence; series mostly up to 115 µM.
Sequence of Rap guanine nucleotide exchange factor 3 (Homo sapiens) (O95398 whole entry, looked up): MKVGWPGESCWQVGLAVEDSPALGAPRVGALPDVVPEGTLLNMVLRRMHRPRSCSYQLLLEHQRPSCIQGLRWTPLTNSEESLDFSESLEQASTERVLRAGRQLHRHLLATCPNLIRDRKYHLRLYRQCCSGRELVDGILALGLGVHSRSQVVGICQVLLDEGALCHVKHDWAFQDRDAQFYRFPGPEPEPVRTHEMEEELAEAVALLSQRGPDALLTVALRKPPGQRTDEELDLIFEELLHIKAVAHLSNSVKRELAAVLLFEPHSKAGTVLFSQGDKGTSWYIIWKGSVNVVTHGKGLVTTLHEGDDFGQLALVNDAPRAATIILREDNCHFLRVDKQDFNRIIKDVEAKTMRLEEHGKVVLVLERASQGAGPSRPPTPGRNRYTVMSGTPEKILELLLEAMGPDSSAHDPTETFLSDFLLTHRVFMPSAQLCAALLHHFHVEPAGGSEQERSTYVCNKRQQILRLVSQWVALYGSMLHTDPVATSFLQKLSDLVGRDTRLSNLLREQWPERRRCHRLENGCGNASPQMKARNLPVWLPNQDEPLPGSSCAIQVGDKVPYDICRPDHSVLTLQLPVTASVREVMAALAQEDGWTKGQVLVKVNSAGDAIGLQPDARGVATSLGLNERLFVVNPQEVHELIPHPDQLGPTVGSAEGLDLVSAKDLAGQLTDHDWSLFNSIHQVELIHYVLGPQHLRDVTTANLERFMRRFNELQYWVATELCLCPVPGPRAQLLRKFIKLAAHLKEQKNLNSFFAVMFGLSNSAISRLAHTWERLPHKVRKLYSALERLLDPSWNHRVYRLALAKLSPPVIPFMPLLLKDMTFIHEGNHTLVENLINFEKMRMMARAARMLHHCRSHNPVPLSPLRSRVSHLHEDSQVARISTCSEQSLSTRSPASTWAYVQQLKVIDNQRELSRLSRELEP
Method in brief: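 Nucleotide exchange uses 100 nM EPAC1, 250 nM RAP1B-BODIPY-GDP and 50 uM GDP, with compounds in a concentration-titration series. After 5 min at room temperature, fluorescence (480 nm ex/540 nm em) is read every 5 min for 30 min. Data are normalized to control ATA and DMSO.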
COc1ccc(C(=O)O)c(O)c1OC was tested, and the Potency was “inactive”. In the case of CCOC(=O)c1c(C)cc(OC)cc1O, the Potency is reported as “inactive”. O=C(c1cccc(F)c1)N1CCC[C@@]2(CCN(C(c3ccccc3)c3ccccc3)C2)C1 was tested, and the Potency was “inactive”. In the case of CC(=O)Oc1ccc2c(c1C(C)C)CCC1C(C)(C)CCC[C@@]21C (some centres not stated), the Potency is reported as “inactive”. COC(=O)CCCOc1ccc(Cl)cc1Cl was tested, and the Potency was “inactive”. In the case of NCC1OC(n2cnc3c(=O)[nH]c(N)nc32)C(O)C1O (configuration not stated), the Potency is reported as “inactive”. For Nc1nc2n[nH]nc2c(=O)[nH]1, the Potency was “inactive”. In the case of CC(=O)OC1CC2C(C)(C)CCC(=O)[C@@]2(C)C2CC[C@@]3(C)C(c4ccoc4)OC(=O)C4OC43[C@]12C (some centres not stated), the Potency is reported as “inactive”. O=c1cc(-c2ccc(O)c(O)c2)oc2cc(OC3OC(CO)C(O)C(O)C3O)cc(O)c12 (configuration not stated) was tested, and the Potency was 7.03 µM (active). With COc1ccc(-c2cc(=O)c3c(OC)c(OC)c(OC)c(OC)c3o2)cc1 the Potency was “inactive”. With COc1ccccc1CNc1ncnc2ccc(-c3cccnc3)cc12 the Potency was “inactive”. For CC1(C)C(O)CC[C@]2(C)C1CC[C@@]1(C)C2C(=O)C=C2[C@@H]3C[C@@](C)(C(=O)O)CC[C@@]3(C)CCC21C (some centres not stated), the Potency was “inactive”. In the case of O=c1c(-c2ccccc2)coc2cc(O)cc(O)c12, the Potency is reported as 44.4 µM (active).
